This is an account of results in PubChem BioAssay (NCATS).

The subject of one test is MCC-26. Briefly: qHTS assay to identify novel small-molecules to repurpose for Merkel cell carcinoma treatment (AID 1296009). Further: nearly all actives have a fitted effect of over 60% in size. The note with it: MCC and control cell lines, CellTiter-Glo viability, 72 h; series mostly up to 46 µM. Summed up:
(§1)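 Cell viability, measured as CellTiter-Glo luminescence, was normalized between DMSO and no-cell wells. The cells had been exposed to 8- or 11-point compound dilutions for 72 hr at 37 degree celsius.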

Another test deals with MKL-1. The test is described as above. The note with it: MCC and control cell lines, CellTiter-Glo viability, 72 h; series mostly up to 46 µM. Summed up:
as §1

The subject of the next test is MKL-2. Described as above. Particulars: MCC and control cell lines, CellTiter-Glo viability, 72 h; series mostly up to 46 µM. Summed up: as §1
For another test, the system named is UISO. The description is as above. Particulars: MCC and control cell lines, CellTiter-Glo viability, 72 h; series mostly up to 46 µM. Summed up:
as §1
(In ATP-based viability assays light output follows the ATP content of the culture.)

Another test deals with WaGa. The description is as above. The note with it: MCC and control cell lines, CellTiter-Glo viability, 72 h; series mostly up to 46 µM. Summed up: as §1
Another test deals with C33A. As to the kind of experiment: Primary qHTS to identify gynecologic anti-cancer compounds using libraries of approved drugs and bioactive compounds (AID 1345084). Further: nearly all actives have a fitted effect of over 55% in size. The note with it: Gynecologic cancer cell panel viability, ATPlite luminescence, 48 h; series mostly up to 57.5 µM. Summed up: (§2)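 Measured: luminescence after ATPlite addition (15 min, RT). Exposure: 48 h, 37 C, 5% CO2.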
(In general: Quantitative high-throughput screening tests each substance at several concentrations.)

Another test deals with CAOV3. The test is described as above. Particulars: Gynecologic cancer cell panel viability, ATPlite luminescence, 48 h; series mostly up to 57.5 µM. Summed up:
as §2

A further test deals with CASKI. The description is as above. The note with it: Gynecologic cancer cell panel viability, ATPlite luminescence, 48 h; series mostly up to 57.5 µM. Summed up:
as §2

Another test has as its system Es-2. Described as above. The note with it: Gynecologic cancer cell panel viability, ATPlite luminescence, 48 h; series mostly up to 57.5 µM. Summed up:
as §2

In a further test the test system is HeLa. The description is as above. Particulars: Gynecologic cancer cell panel viability, ATPlite luminescence, 48 h; series mostly up to 57.5 µM. Summed up:
as §2

A further test deals with Hek293T. Described as above. The note with it: Gynecologic cancer cell panel viability, ATPlite luminescence, 48 h, control line for the selectivity index; series mostly up to 57.5 µM. Summed up: as §2
Another test relates to JEG-3. Described as above. The note with it: Gynecologic cancer cell panel viability, ATPlite luminescence, 48 h; series mostly up to 57.5 µM. Summed up: as §2
The test system of a further test is OV90. The test is described as above. Particulars: Gynecologic cancer cell panel viability, ATPlite luminescence, 48 h; series mostly up to 57.5 µM. Summed up: as §2
The next test relates to PA-1. The description is as above. The note with it: Gynecologic cancer cell panel viability, ATPlite luminescence, 48 h; series mostly up to 57.5 µM. Summed up:
as §2

The test system of a further test is SKOV3. The test is described as above. Particulars: Gynecologic cancer cell panel viability, ATPlite luminescence, 48 h; series mostly up to 57.5 µM. Summed up:
as §2

For the next test, the system named is Tov-21-G. The test is described as above. The note with it: Gynecologic cancer cell panel viability, ATPlite luminescence, 48 h; series mostly up to 57.5 µM. Summed up:
as §2

Another test deals with Tov112D. The description is as above. Particulars: Gynecologic cancer cell panel viability, ATPlite luminescence, 48 h; series mostly up to 57.5 µM. Summed up: as §2
A short description of test [1]: Drug repurposing screens with cells derived from glioblastoma tumor samples (AID 1345199). Further: nearly all actives have a fitted effect of over 40% in size. The note with it: GBM patient neurospheres viability, ATP luminescence, 48 h. Summed up:
(§3)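 Primary testing used CD133+ neurospheres from four GBM patients, seven concentrations, 48 h exposure and ATP-based viability; confirmation added three slower-growing patient lines.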

In another test the test system is astro. Described as above. The note with it: viability, ATP luminescence, 48 h; series mostly up to 45.9 µM. Summed up:
as §3

The mark [2] stands for this setting: at 45.9 µM (top of the series), tumour line B.
Setting [3] is: at 45.9 µM (top of the series), tumour line D.
[4] abbreviates: at 46 µM (top of the series), tumour line A.
Where [5] appears, read: at 46.1 µM (top of the series), tumour line C.

“And” between values parts separate entries of the source, which are not always exact repeats. Equal entries are not always repeated. Inconclusive results are not listed. Values without a mark were called inactive. The source made the active and inactive calls. The call rests on the fitted dose curve; in most records, active means well fitted curve in the direction sought with a large enough effect; inconclusive means small, poorly fitted or top-dose-only effect, or another doubt; inactive means no such curve, though single readings can be large; an effect the other way counts as inactive or inconclusive.
On the % scale 0 is the no-effect control and ±100 the full control effect; potency means the concentration at half of the fitted maximal effect.

In the case of `COc1ccc(Cl)cc1C(=O)NCCc1ccc(S(=O)(=O)NC(=O)NC2CCCCC2)cc1`, the Potency entry in the test on MCC-26, in the test on MKL-1, with MKL-2, in the test on UISO, in the test on WaGa and in the test with C33A was “inactive” throughout. The Potency entry with CAOV3, with CASKI, with Es-2, in the test with HeLa, in the test on Hek293T and in the test with JEG-3 was “inactive” each time. Moreover, the Potency result in the test with OV90, in the test on PA-1, in the test on SKOV3, in the test with Tov-21-G, in the test with Tov112D and in the test on astro was “inactive” throughout. Moreover, the activity, negative = cell killing in test [1] (setting [2]) was 5.08%; in test [1] (setting [3]), -17.4%; in test [1] (setting [4]), -29%; in test [1] (setting [5]), -8.3%.
With `O=C1O[C@H](CO)[C@@H](O)[C@H](O)[C@H]1O`, the Potency entry in the test with MCC-26, in the test on MKL-1, in the test with MKL-2, with UISO, in the test on WaGa and in the test on C33A was “inactive” each time. Besides, the Potency result in the test on CAOV3, with CASKI, in the test on Es-2, in the test on HeLa, with Hek293T and in the test with JEG-3 was “inactive” in each case. The Potency result with OV90, in the test on PA-1, in the test with SKOV3, in the test on Tov-21-G, in the test on Tov112D and in the test with astro was “inactive” in each case. The results for the activity, negative = cell killing in test [1] (setting [2]), in [1] (setting [3]) and in test [1] (setting [5]) were -6.95%, 6.72% and 0.13%, respectively.
For `C[C@@H]1CN(c2c(F)c(F)c3c(=O)c(C(=O)O)cn(C4CC4)c3c2F)C[C@H](C)N1`, the Potency result in the test on MCC-26, in the test with MKL-1, in the test with MKL-2, in the test on UISO, with WaGa and in the test on C33A was “inactive” in each case. The Potency entry in the test with CASKI, with Es-2, in the test on HeLa, with Hek293T, in the test with JEG-3 and in the test with OV90 was “inactive” throughout. The Potency entry in the test with PA-1, with SKOV3, with Tov-21-G, in the test with Tov112D and in the test on astro was “inactive” in each case. For the same molecule, the activity, negative = cell killing in [1] (setting [2]) was -1.06%; in [1] (setting [3]), -13.8%; in test [1] (setting [4]), -28.8%; in test [1] (setting [5]), 26.5%.
`C[C@]12C[C@H](O)[C@H]3[C@@H](CCC4=CC(=O)CC[C@@]43C)[C@@H]1CC[C@@H]2C(=O)CO`: the Potency entry in the test with MCC-26, in the test on MKL-1, with MKL-2, in the test with UISO, in the test with WaGa and in the test on C33A was “inactive” in each case. Besides, the Potency result in the test on CAOV3, in the test on CASKI, in the test on Es-2, with Hek293T, with JEG-3 and in the test on OV90 was “inactive” in each case. In addition, the Potency result in the test with PA-1, in the test with SKOV3, in the test on Tov-21-G, in the test with Tov112D and in the test with astro was “inactive” throughout. Further, in the test with HeLa, the Potency is 20 µM (active). Besides, the activity, negative = cell killing is -17.6% in test [1] (setting [2]) and -22.1% in test [1] (setting [3]).
As to `O=C(O)Cc1sc(-c2ccccc2)nc1-c1ccc(Cl)cc1`, the Potency result in the test with MCC-26, in the test on MKL-1, in the test on MKL-2, in the test with UISO, in the test on WaGa and in the test with C33A was “inactive” in each case. Besides, the Potency result in the test on CAOV3, in the test on CASKI, in the test with Es-2, in the test on HeLa, with Hek293T and in the test with JEG-3 was “inactive” in each case. Moreover, the Potency result with OV90, with PA-1, in the test on SKOV3, in the test with Tov-21-G, with Tov112D and in the test with astro was “inactive” throughout. Further, the activity, negative = cell killing is -34% and -7.66% in test [1] (setting [3]); -38.9% in test [1] (setting [4]); -4.36% and -11.1% in test [1] (setting [5]).
For `CC(C)c1c(C(=O)Nc2ccccc2)c(-c2ccccc2)c(-c2ccc(F)cc2)n1CC[C@@H](O)C[C@@H](O)CC(=O)O`, the Potency in the test on MCC-26 was 23.7 µM (active); in the test on MKL-1, 3.35 µM (active); with MKL-2 it was 2.66 µM (active); in the test on UISO, 10.6 µM (active); in the test on WaGa it was 7.5 µM (active); with astro, 11.2 µM (active). The Potency entry in the test on C33A, in the test with CAOV3, in the test with CASKI, in the test with Es-2, in the test with HeLa and in the test with Hek293T was “inactive” throughout. In addition, the Potency entry in the test with JEG-3, in the test with OV90, with SKOV3, with Tov-21-G and in the test on Tov112D was “inactive” each time.
On to `CCCc1c(OCCCCc2nn[nH]n2)ccc(C(C)=O)c1O`, for which the Potency entry with MCC-26, in the test with MKL-1, in the test with MKL-2, in the test on UISO, in the test on WaGa and in the test on C33A was “inactive” each time. In addition, the Potency entry with CAOV3, in the test with CASKI, with Es-2, in the test on HeLa, in the test on Hek293T and with JEG-3 was “inactive” throughout. The Potency result in the test on OV90, with PA-1, with SKOV3, in the test on Tov-21-G and with Tov112D was “inactive” each time. The Potency with astro was 25.1 µM (active).
In the case of `CCCCOC(=O)c1ccc(O)cc1`, the Potency result with MCC-26, in the test on MKL-1, with MKL-2, in the test on UISO, in the test with WaGa and in the test on C33A was “inactive” each time. The Potency result in the test on CAOV3, with CASKI, with Es-2, in the test on HeLa, in the test with Hek293T and in the test with JEG-3 was “inactive” throughout. Moreover, the Potency entry in the test on OV90, in the test with PA-1, with SKOV3, in the test on Tov-21-G, in the test with Tov112D and with astro was “inactive” throughout. Further, the activity, negative = cell killing in [1] (setting [2]) was -17.3%; in test [1] (setting [3]), -11.1%; in test [1] (setting [5]) it was 26.3%.
As for `CN(C)CCN(Cc1ccccc1)c1ccccn1`, the Potency entry in the test with MCC-26, in the test on MKL-1, in the test on MKL-2, in the test with UISO, with WaGa and with C33A was “inactive” each time. Further, the Potency entry in the test with CAOV3, with CASKI, in the test with Es-2, with HeLa, with JEG-3 and in the test on OV90 was “inactive” throughout. The Potency result with PA-1, with SKOV3, in the test with Tov-21-G, in the test on Tov112D and in the test on astro was “inactive” throughout. In addition, the activity, negative = cell killing in test [1] (setting [2]) is -8.05%; in test [1] (setting [5]), -4.16%. The Potency in [1] (tumour line A) is 5.62 µM (active).
